Source: PubChem
ANO1 activ: activators or potentiators of mouse TMEM16A chloride channel | HEK293 TMEM16A/YFP-H148Q/I152L, iodide quench fluorescence; stronger effect = lower value | B-score at 10 µM | 340,000 compounds, 0.3% hits;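 active = fluorescence-ratio B-score plate-corrected deviation score at least 3 library SD below zero, with starting fluorescence score within 5 deviations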;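 also: channel opened by trigger with iodide after compound preincubation; score built on the fluorescence ratio of max minus min over baseline; more negative score means more quench and so TMEM16A activation or potentiation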
Target sequence (Q8BHY3 whole entry, looked up): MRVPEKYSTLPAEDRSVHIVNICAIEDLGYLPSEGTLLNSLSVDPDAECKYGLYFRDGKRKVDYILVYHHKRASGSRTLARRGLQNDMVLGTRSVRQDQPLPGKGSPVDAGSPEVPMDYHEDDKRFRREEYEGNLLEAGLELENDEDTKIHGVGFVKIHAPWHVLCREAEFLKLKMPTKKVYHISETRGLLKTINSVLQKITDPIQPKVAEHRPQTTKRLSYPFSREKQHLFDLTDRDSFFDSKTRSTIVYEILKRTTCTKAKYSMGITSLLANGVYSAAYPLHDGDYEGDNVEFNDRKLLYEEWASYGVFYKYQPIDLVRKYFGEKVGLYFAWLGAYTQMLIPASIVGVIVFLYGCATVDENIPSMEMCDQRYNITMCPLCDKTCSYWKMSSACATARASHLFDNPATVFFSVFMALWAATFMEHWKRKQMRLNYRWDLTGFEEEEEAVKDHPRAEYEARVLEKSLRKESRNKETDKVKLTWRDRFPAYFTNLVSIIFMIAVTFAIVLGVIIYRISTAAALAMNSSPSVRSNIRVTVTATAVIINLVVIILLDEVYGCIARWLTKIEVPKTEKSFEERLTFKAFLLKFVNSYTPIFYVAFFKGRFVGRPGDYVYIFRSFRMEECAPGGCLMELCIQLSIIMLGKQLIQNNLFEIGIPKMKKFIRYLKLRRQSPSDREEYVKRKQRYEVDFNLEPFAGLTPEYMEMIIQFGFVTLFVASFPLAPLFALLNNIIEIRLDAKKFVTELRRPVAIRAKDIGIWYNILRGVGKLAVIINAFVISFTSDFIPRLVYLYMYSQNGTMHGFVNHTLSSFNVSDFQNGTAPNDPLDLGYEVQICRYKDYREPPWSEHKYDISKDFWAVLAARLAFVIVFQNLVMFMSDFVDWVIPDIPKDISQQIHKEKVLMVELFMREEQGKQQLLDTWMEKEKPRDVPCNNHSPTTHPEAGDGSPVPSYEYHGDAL
Rce1 inhib: yeast Ras-converting enzyme inhibition; 290,000 compounds, 0.27% hits; AID 2563; calls only; yeast membranes, quenched prenylated peptide cleavage fluorescence;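 active = fall in fluorescence gain of 50% or more versus controls, with final raw signal at or below 3038400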;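 also: plate controls were neutral control wells for no effect and wells lacking membranes for full effect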
CHT PAM: allosterically activates the human high affinity choline transporter | Q9GZV3 | CHT-expressing cells, membrane potential dye, choline EC20; stronger effect = higher value; LV-AA mutant CHT in HEK293 cells | AID 488977 | 310,000 compounds, 0.49% hits | B-score at 10 µM;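 active = initial fluorescence not abnormally high and integrated response B-score, plate-corrected, over 3 SD above library mean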
ANO1 block: mouse TMEM16A channel inhibition, primary screen | normalized B-score (activity score, 25-100; higher = stronger inhibition) at 10 µM | HEK293 TMEM16A/YFP iodide influx fluorescence, ionomycin | 310,000 compounds, 1.2% hits;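 active = ratio plate-corrected score three or more library SD toward inhibition, starting fluorescence score within five deviations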;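 also: score derived from kinetic fluorescence span divided by baseline fluorescence per well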
Kir21 inh: Kir2.1 (mouse) channel inhibition; HEK293-Kir2.1, FluxOR thallium flux fluorescence; stronger effect = lower value; 310,000 compounds, 0.85% hits; B-score at 10 µM; AID 1672;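 active = fluorescence ratio B-score at or below minus 3 SD of library scores, with starting-brightness B-score within 2 SD, cut at about -4.2 in these data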;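 also: channel flux triggered by added potassium and thallium sulfate stimulus; B-score of peak minus minimum fluorescence over baseline after thallium stimulus; more negative B-score means stronger Kir2.1 block with less thallium influx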
CHT inh: human CHT choline transport inhibition; Q9GZV3; CHT-expressing cells, membrane potential dye, choline response; stronger effect = lower value; B-score at 10 µM; 310,000 compounds, 0.86% hits;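 active = B-score over 3 SD under the library average, and starting fluorescence ratio not unusually high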;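 also: choline stimulus applied at its EC90 after an EC20 pre-addition; B-score computed on integrated fluorescence ratio after choline addition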
CHT block conf: confirmation of human choline transporter CHT inhibitors; shares compounds with CHT inh; CHT-expressing cells, choline membrane potential dye; LV-to-AA substituted CHT, HEK293 cells; CHT activity remaining % of control (stronger effect = lower value), % at 10 µM; 2,400 compounds, 70% hits;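 active = choline transporter activity left, mean of duplicates at 10 µM, below buffer-only control mean minus 3 SD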;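 also: depolarization triggered by choline at its EC90 following an EC20 pre-addition; 0% = hemicholinium-3 full block and 100% = buffer-only control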
HEK293 CHT ctr: counter-screen for CHT inhibitors: effect in parental HEK293 cells; shares compounds with CHT inh; membrane potential dye, choline response; active = decrease or increase beyond buffer ±3SD; membrane potential ratio readout (active if shifted either direction beyond buffer ±3SD; no single direction) at 10 µM; 2,400 compounds, 4% hits; AID 493222;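 also: parental cells lack the transporter so any hit is non-specific; ratio is peak minus trough fluorescence over baseline after EC90 choline challenge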
* hit, by the source's call; i = inactive; · = no result given. Compounds with a hit are over-represented: about 3.2% of the library has one in this group of screens.

SMILES	ANO1 activ	Rce1 inhib	CHT PAM	ANO1 block	Kir21 inh	CHT inh	CHT block conf	HEK293 CHT ctr
COc1ccc(-c2sc(Nc3ccc(F)c(F)c3F)nc2CCC(=O)NN)cc1	i	i	i	i	0.26	-5.2*	i	i
CCOC(=O)N1CCC(N2Cc3cccc(C(=O)Nc4ccccc4OC)c3C2=O)CC1	i	i	i	i	3.2	i	·	·
Cc1ccccc1NC(=S)NNc1ncc(C(F)(F)F)cc1Cl	i	i	i	i	2	i	·	·
COc1ccc(C)cc1NC(=O)CN1CCN(c2ccccc2F)CC1	i	·	i	i	·	-5*	i	i
CC1(C)NC(=O)N(CC(=O)OCC(=O)N2CCN(S(=O)(=O)c3ccccc3)CC2)C1=O	i	·	·	·	·	·	·	·
CC(=O)Nc1cc(NC(C)=O)cc(C(=O)OC(C)C(=O)Nc2ccc(S(=O)(=O)N3CCCC3)cc2)c1 (stereo not drawn)	i	i	i	i	0.81	-5*	45%*	i
CN1CCN(c2c(/C=N/O)c3ccccc3n2C)CC1	i	i	i	i	-0.5	i	·	·
Cc1cc(N(CCO)CCO)ccc1N=Nc1cc(F)ccc1F	i	i	i	i	0.94	-5.4*	56%*	i
CCOc1ccccc1OCCCOc1ccc([N+](=O)[O-])cc1Cl	i	i	i	i	-0.4	i	·	·
CCOc1ccc(NC(=S)Nc2ccccc2C2(C)CC2)cc1	i	i	i	i	0	i	·	·
COCCn1c(SCC(=O)Nc2ccc(OC)c(S(N)(=O)=O)c2)nc2ccccc2c1=O	i	i	i	i	0.34	i	·	·
COc1ccc(NC(=O)CSc2nccn2Cc2ccccc2)cc1	i	i	i	i	-0.13	-5.3*	56%*	i
O=C(CSc1ccc(-c2nc3ccccc3[nH]2)cn1)Nc1ccc(S(=O)(=O)NC2CC2)cc1	i	i	i	i	1.7	-5.7*	i	i
Cc1ccc(S(=O)(=O)CCC(=O)OCC(=O)NCc2ccc(Cl)cc2)cc1	i	i	i	i	-0.05	i	·	·
CC1CCC2(CC1)NC(=O)N(NC(=O)CCc1c[nH]c3ccccc13)C2=O (stereo not drawn)	i	·	·	·	·	·	·	·
Cc1cc(C)n2nc(SCC(=O)N3CC(C)CC(C)C3)nc2n1 (stereo not drawn)	i	·	·	·	·	·	·	·
O=C(c1cccc(OC2CCN(Cc3ccc(F)cc3Cl)CC2)c1)N1CCCC1	i	i	i	i	-4.7*	-5.4*	36%*	i
CC1=C(C(=O)OCCOc2ccccc2)C(c2ccsc2)NC(=O)N1C (stereo not drawn)	i	i	i	i	-3.5	-6.5*	50%*	i
Cc1cccc(C(=O)Nc2cccc(OCC(=O)O)c2)c1	i	i	i	i	-1.8	-5*	57%*	i
CCOc1cc(S(=O)(=O)n2ccnc2)ccc1Cl	i	i	i	i	0.01	i	·	·
CCOc1cccc(CN2CCC(n3nccc3NC(=O)CCCc3ccccc3)CC2)c1	i	i	i	i	-1.8	i	·	·
CCCn1nc(C(=O)NNC(=O)Cc2ccc(S(=O)(=O)N3CCOCC3)s2)c2ccccc2c1=O	i	i	i	i	-0.49	i	·	·
COc1ccc(C)cc1Nc1nc(N)c2ccccc2n1	i	i	i	i	-4.9*	-13*	41%*	i
O=C(Cc1cccs1)N(Cc1cccs1)C1(C(=O)NC2CCCCC2)CCCCC1	i	i	i	i	0.06	i	·	·
C=CCn1c(=N)c(C#N)cc2c(=O)n3ccccc3nc21	i	i	i	i	0.08	i	·	·
SMILES	ANO1 activ	Rce1 inhib	CHT PAM	ANO1 block	Kir21 inh	CHT inh	CHT block conf	HEK293 CHT ctr
CN(CC(=O)Nc1ccc(Cl)c(S(=O)(=O)N2CCOCC2)c1)C(=O)c1ccc(C#N)cc1	i	·	·	·	·	·	·	·
COc1ccccc1CC(=O)N1CCN(c2cccc(C(F)(F)F)c2)CC1	i	i	i	i	1.4	-6.3*	i	i
Cc1cccc(C(=O)NNC(=S)NC(=O)c2cccs2)c1	i	·	i	i	0.93	-7.5*	29%*	i
COC(=O)c1c(-c2ccc(OC)cc2)sc2ccc(N3CCOCC3)cc12	i	·	·	·	·	·	·	·
CCOC(=O)CSCc1c(C#N)c2ccccc2n1C	i	·	i	i	·	-6.8*	i	i
Clc1ccc(CSc2ncnc3nc[nH]c23)cc1	i	i	i	i	-0.62	-6.2*	i	i
Cc1[nH]n(-c2cccc(Cl)c2)c(=O)c1-c1ccccc1	i	i	i	i	0.02	-6.1*	68%*	i
CCOc1ccccc1NC(=O)COC(=O)CCOc1cc(C)ccc1C	i	i	i	i	-1.7	i	·	·
O=C(Cn1nc(-c2ccccc2)ccc1=O)NCc1ccc(F)cc1	i	i	i	i	-0.04	-6.3*	49%*	i
CCOc1cc(/C=N/n2cnnc2)ccc1OCC(=O)Nc1ccccc1OC	i	i	i	i	0.9	i	·	·
CCOC(=O)N1CCN(C(=O)c2ccc3nc(N4CCCCC4)sc3c2)CC1	i	i	i	i	-0.07	i	·	·
COc1ccc(OCC(O)Cn2c(=N)n(CCN3CCCCC3)c3ccccc32)cc1 (stereo not drawn)	i	·	i	i	·	i	·	·
CC(C)(C)S(=O)(=O)/C(C#N)=N/Nc1ccc(Cl)cc1	i	·	i	i	0.06	-5.5*	47%*	i
Cc1ccnc(NS(=O)(=O)c2ccc(NC(=O)c3ccc(Cl)cc3[N+](=O)[O-])cc2)n1	i	i	i	i	0.05	-5.5*	51%*	i
